The whole screen tested about 5,500 compounds, of which about 2,000 (36%) were called active. Roughly 18% stayed inconclusive and do not appear here. Cut-off read from the data, not from the text of the source: active = normalized growth mostly below about 0.91 (no sharp cut-off); inconclusive = no clear call, values can overlap the other calls; inactive = mostly above about 0.92. Some of the results follow.
Assay: chemical genetic growth profiling, strain panel (AID 1159580);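 note: tested at 20 µM; growth read once vehicle control cultures reached saturation at 30 °C; 1 = growth at the plate median or of vehicle wells; lower values mean less growth of the strain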
Settings: S. cerevisiae deletion strains, growth OD

Measured: normalized growth

CN(C)CC/C=C1\c2ccccc2COc2ccccc21
inactive: locus YAL013W, strain DEP1, stronger effect = lower value 0.998 | locus YAL040C, strain CLN3, stronger effect = lower value 0.997 | locus YCL061C, strain MRC1 (second series), stronger effect = lower value 0.992 | locus YDR150W, strain NUM1, stronger effect = lower value 1.01 | locus YDR363W, strain ESC2, stronger effect = lower value 0.944 | locus YER002W, strain NOP16, stronger effect = lower value 1.01 | locus YGR078C, strain PAC10, stronger effect = lower value 1.01 | locus YJR075W, strain HOC1, stronger effect = lower value 0.952 | locus YMR263W, strain SAP30, stronger effect = lower value 0.991 | locus YNL128W, strain TEP1, stronger effect = lower value 1.01 | locus YNL153C, strain GIM3, stronger effect = lower value 1.03 | locus YNL175C, strain NOP13, stronger effect = lower value 1.02 | locus YNL197C, strain WHI3, stronger effect = lower value 1 | locus YNL224C, strain SQS1, stronger effect = lower value 1.03 | locus YOR083W, strain WHI5 (second series), stronger effect = lower value 0.997

Reference: PubChem BioAssay AID1159580 (chemical genetic matrix, 2015)
